# Active and inactive are the calls of the source.
# Experiments:
# [1] = test system: Plasmodium falciparum Sir2 (PF13_0152, Sir2A); experiment: Plasmodium falciparum Sir2A binding compounds – biochemical, small-molecule microarray, 635 nm fluorescence, primary screen (AID 1098); settings: fluorescence 635 nm, higher = more signal;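 note: score merges spot fluorescence intensity with its signal-to-noise ratio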
# [2] = probe aDKK1 binding to arrayed compounds – biochemical, biotinylated probe, 635/667 nm fluorescence, primary screen (AID 1099); settings: small-molecule microarray, higher = more signal;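 note: score merges 667nm spot fluorescence with signal to noise across triplicate slides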
# [3] = probe aCHRDL2 binding to arrayed compounds – biochemical, biotinylated probe, 635/667 nm fluorescence, primary screen (AID 1100); settings: small-molecule microarray, higher = more signal
# [4] = change in splice reporter luminescence, either direction, cell-based, HEK293, spliceosome inhibition project, primary screen (AID 1101); settings: HEK293 splicing luciferase reporter, 24 h, higher = more signal, called active from +8 up or from −8 down;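 note: HEK293 cells carrying a splicing-competent luciferase reporter gene; test concentration not given here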
# [5] = target: Fibroblast growth factor 10 (Homo sapiens) (UniProt O15520); experiment: compounds binding fibroblast growth factor 10 – biochemical, small-molecule microarray, 635 nm fluorescence, primary screen (AID 1102); settings: FGF10 binding, fluorescence 635 nm, higher = more signal
# Sequence of Fibroblast growth factor 10 (Homo sapiens) (O15520 whole entry, looked up): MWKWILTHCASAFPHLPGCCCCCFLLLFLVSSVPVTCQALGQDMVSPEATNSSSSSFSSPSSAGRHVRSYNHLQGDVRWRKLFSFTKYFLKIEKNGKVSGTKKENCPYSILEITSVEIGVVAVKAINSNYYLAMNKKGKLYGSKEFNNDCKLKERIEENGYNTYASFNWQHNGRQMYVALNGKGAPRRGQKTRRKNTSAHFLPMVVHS
# [6] = test system: glycogen synthase kinase-3 (GSK3A per assay name; protocol says GSK3B); experiment: compounds binding glycogen synthase kinase-3 – biochemical, small-molecule microarray, 635 nm fluorescence, GSK3A, primary screen (AID 1103); settings: fluorescence 635 nm, higher = more signal; note: the record names both GSK3A and GSK3B
# [7] = target: Epidermal growth factor receptor (Homo sapiens) (UniProt P00533); experiment: compounds binding epidermal growth factor receptor – biochemical, small-molecule microarray, 635 nm fluorescence, primary screen (AID 1104); settings: EGFR binding, higher = more signal;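 note: score merges 667 nm emission intensity with spot signal to noise over triplicate slides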
# Sequence of Epidermal growth factor receptor (Homo sapiens) (P00533 whole entry, looked up): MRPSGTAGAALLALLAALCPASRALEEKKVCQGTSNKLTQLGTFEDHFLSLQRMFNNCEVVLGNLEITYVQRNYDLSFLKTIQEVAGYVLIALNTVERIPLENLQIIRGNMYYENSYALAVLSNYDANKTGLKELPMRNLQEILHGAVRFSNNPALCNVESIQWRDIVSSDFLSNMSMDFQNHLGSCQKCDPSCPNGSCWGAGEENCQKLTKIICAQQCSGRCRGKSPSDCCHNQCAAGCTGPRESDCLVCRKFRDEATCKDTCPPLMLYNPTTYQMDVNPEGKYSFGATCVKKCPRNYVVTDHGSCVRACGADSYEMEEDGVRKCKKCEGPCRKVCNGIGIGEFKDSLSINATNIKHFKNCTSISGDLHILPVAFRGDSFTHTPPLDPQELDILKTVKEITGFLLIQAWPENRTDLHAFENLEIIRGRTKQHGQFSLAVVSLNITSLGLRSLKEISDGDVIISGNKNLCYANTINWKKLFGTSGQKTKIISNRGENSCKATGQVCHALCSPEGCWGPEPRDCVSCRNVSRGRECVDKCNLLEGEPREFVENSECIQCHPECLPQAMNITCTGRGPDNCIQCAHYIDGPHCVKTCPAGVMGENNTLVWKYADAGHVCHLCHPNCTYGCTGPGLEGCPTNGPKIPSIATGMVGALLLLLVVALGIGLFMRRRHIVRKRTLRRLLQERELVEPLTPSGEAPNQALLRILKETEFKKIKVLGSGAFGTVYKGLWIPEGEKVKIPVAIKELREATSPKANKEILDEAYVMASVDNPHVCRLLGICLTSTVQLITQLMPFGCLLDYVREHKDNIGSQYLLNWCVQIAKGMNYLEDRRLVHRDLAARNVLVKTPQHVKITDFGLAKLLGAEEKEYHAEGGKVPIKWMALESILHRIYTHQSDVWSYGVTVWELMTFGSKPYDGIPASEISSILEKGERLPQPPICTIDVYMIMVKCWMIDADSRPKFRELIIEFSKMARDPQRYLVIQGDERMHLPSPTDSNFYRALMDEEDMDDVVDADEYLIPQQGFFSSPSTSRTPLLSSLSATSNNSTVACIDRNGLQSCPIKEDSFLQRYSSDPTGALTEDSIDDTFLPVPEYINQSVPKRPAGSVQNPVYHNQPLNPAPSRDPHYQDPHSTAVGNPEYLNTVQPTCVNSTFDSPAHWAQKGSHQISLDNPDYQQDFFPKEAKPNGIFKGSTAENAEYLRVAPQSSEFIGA
# [8] = target: Follistatin-related protein 3 (Homo sapiens) (UniProt O95633); experiment: compounds binding follistatin-related protein 3 – biochemical, small-molecule microarray, 635 nm fluorescence, primary screen (AID 1105); settings: FSTL3 binding, higher = more signal;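 note: score merges emission near 667 nm and signal to noise per printed spot across three slides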
# Sequence of Follistatin-related protein 3 (Homo sapiens) (O95633 whole entry, looked up): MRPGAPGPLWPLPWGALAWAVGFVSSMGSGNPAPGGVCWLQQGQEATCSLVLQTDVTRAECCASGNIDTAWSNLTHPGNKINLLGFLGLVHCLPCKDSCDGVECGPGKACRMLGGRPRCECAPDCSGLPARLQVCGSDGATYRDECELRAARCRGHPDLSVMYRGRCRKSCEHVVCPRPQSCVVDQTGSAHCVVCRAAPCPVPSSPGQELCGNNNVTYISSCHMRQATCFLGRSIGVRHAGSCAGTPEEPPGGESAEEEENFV
# [9] = target: Dickkopf-related protein 1 (Homo sapiens) (UniProt O94907); experiment: small molecules binding DKK1 protein – biochemical, small-molecule microarray, 635 nm fluorescence scan, primary screen (AID 1106); settings: higher = more signal;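 note: score merges emission near 667 nm with signal to noise over three replicate slides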
# Sequence of Dickkopf-related protein 1 (Homo sapiens) (O94907 whole entry, looked up): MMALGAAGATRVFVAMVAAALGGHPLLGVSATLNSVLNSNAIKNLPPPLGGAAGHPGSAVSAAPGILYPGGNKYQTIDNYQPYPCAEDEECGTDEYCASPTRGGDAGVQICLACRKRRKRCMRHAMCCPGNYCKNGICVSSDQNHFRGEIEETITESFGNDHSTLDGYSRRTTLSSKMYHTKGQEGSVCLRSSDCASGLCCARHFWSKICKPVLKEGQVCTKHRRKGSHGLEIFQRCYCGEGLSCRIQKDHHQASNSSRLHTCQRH
# [10] = test system: Inhibin beta A chain (activin A); experiment: small molecules binding activin A – biochemical, small-molecule microarray, 635 nm fluorescence scan, primary screen (AID 1107); settings: INHBA, higher = more signal;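 note: mouse activin A protein probed at 4.33 µg/mL on printed slides; score merges bound-protein fluorescence near 667 nm with spot signal-to-noise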
# [11] = test system: Human papillomavirus type 1a protein E7 (residues 44-93); experiment: small molecules binding HPV E7 44-93 – biochemical, small-molecule microarray, residues 44-93, 635 nm fluorescence, primary screen (AID 1108); settings: fluorescence 635 nm, higher = more signal;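 note: E7 fragment applied at 1 µg/mL in TBST for 1 h at 4 C; score combines spot fluorescence with its signal to noise ratio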
# [12] = hepatitis C replication reporter changes, two-sided – Huh7 cells, luciferase reporter, HCV replication inhibitor project, primary screen (AID 1109); settings: Huh7 HCV replicon luciferase reporter, 48 h; higher = more signal;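 note: huh7 hepatoma cells harbouring a luciferase neomycin HCV replicon reporter; luciferase luminescence as measure of HCV replicon replication; test concentration not given here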
# [13] = target: Left-right determination factor 2 (Homo sapiens) (UniProt O00292); experiment: small molecules binding LEFTY2 protein – biochemical, small-molecule microarray, 635 nm fluorescence scan, primary screen (AID 1110); settings: higher = more signal
# Sequence of Left-right determination factor 2 (Homo sapiens) (O00292 whole entry, looked up): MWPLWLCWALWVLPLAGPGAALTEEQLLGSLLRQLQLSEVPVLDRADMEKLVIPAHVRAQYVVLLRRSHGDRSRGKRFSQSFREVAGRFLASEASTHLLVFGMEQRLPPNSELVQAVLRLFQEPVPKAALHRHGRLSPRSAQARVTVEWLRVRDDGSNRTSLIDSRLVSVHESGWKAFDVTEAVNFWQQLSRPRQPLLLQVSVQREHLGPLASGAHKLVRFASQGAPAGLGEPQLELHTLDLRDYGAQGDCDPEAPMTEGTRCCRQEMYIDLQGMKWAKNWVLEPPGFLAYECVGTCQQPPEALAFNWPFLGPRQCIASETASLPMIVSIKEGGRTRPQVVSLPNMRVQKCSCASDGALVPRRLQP
# [14] = target: Calmodulin-1 (Homo sapiens) (UniProt P0DP23); experiment: small molecules binding calmodulin-1 with EGTA – biochemical, small-molecule microarray, Cy5-labelled CALM1, profiling panel (AID 1111); settings: Cy5-CALM1 binding fluorescence, higher = more signal;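 note: labelled calmodulin applied in Tris saline Tween buffer holding calcium plus EGTA and DTT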
# [15] = target: Calmodulin-1 (Homo sapiens) (UniProt P0DP23); experiment: small molecules binding Ca-loaded calmodulin-1 – biochemical, small-molecule microarray, Cy5-labelled CALM1, plus calcium, artefact control for SMM control-protein annotation, profiling panel (AID 1112); settings: Cy5-CALM1 binding fluorescence, higher = more signal;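 note: score merges spot fluorescence with signal to noise from triplicate slides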
# [16] = probe aWnt5a binding to arrayed compounds – biochemical, biotinylated probe, 635/667 nm fluorescence, primary screen (AID 1113); settings: small-molecule microarray, higher = more signal;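 note: score merges 667 nm fluorescence intensity with signal-to-noise per printed feature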
# [17] = probe aShh binding to arrayed compounds – biochemical, biotinylated probe, 635/667 nm fluorescence, primary screen (AID 1114); settings: small-molecule microarray, higher = more signal;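 note: probe is biotin-labelled aShh protein from a stem cell growth factor screen; measures binding of labelled protein to compounds printed on the slide; score merges feature fluorescence at 667 nm with signal-to-noise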
# [18] = probe aNog binding to arrayed compounds – biochemical, biotinylated probe, 635/667 nm fluorescence, primary screen (AID 1115); settings: small-molecule microarray, higher = more signal;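 note: probe is biotinylated aNog protein used at 0.15 µg/mL for 1 h at 4 C; z-score combines 667 nm fluorescence of each spot with its signal to noise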
# [19] = target: Torsin-1A-interacting protein 1 (Homo sapiens) (UniProt Q5JTV8); experiment: compound microarray binding of lysate hLAP1 – cell lysate, small-molecule microarray, COS7 lysate, 635/667 nm fluorescence, primary screen (AID 1116); settings: 635 nm fluorescence, higher = more signal
# Sequence of Torsin-1A-interacting protein 1 (Homo sapiens) (Q5JTV8 whole entry, looked up): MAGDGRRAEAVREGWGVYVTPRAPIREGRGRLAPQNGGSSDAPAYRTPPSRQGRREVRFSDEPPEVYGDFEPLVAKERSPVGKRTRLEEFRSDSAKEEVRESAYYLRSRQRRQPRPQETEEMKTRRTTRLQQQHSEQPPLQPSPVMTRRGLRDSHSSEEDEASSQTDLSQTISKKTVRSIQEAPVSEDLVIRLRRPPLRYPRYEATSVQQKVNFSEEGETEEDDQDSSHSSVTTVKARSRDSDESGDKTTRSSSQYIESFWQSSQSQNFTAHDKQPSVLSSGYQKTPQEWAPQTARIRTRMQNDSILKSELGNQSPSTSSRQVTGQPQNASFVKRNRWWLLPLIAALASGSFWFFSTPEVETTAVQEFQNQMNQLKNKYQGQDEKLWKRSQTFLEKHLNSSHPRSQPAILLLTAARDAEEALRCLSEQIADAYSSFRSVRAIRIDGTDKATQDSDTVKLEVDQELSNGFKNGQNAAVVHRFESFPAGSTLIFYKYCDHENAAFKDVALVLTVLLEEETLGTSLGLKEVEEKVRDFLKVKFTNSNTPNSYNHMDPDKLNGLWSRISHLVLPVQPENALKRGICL
# [20] = target: Alpha-bungarotoxin (Bungarus multicinctus) (UniProt P60615); experiment: compounds binding labelled alpha-BTX control protein – biochemical, small-molecule microarray, Alexa647 label, 635/667 nm fluorescence, artefact control for SMM control protein annotation, profiling panel (AID 1117); settings: alpha-BTX-A647 binding fluorescence, higher = more signal
# Sequence of Alpha-bungarotoxin (Bungarus multicinctus) (P60615 whole entry, looked up): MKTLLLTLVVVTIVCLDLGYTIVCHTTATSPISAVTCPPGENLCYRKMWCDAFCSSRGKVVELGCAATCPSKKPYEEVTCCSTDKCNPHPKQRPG
smiles,measurement,setting,value
CCOC(=O)C1=CC[C@@H](c2ccc(-c3ccc(OCc4ccccc4)cc3)c(OC)c2)N(S(=O)(=O)c2ccc(C)cc2)[C@H]1c1ccccc1,composite z-score,[1],1.13
same,composite z-score,[2],0.583
same,composite z-score,[3],0.721
same,z-score,[4],-1.44 (inactive)
same,composite z-score,[5],1.24
same,composite z-score,[6],1.28
same,composite z-score,[7],0.12
same,composite z-score,[8],1.38
same,composite z-score,[9],0.273
same,composite z-score,[10],0.765
same,composite z-score,[11],1.39
same,z-score,[12],-1.76
same,composite z-score,[13],0.4
same,composite z-score,[14],1.64
same,composite z-score,[15],0.126
same,composite z-score,[16],0.0279
same,composite z-score,[17],-0.0171
same,composite z-score,[18],-0.226
same,composite z-score,[19],0.373
same,composite z-score,[20],1.27
COCC(=C=CC[C@H](O)c1ccc(OCCO)cc1)C[C@H](O)c1ccccn1,composite z-score,[1],0.338
same,composite z-score,[2],-0.169
same,composite z-score,[3],-0.201
same,z-score,[4],0.0572 (inactive)
same,composite z-score,[5],-0.198
same,composite z-score,[6],0.208
same,composite z-score,[7],-0.829
same,composite z-score,[8],-0.293
same,composite z-score,[9],-0.326
same,composite z-score,[10],0.403
same,composite z-score,[11],0.131
same,z-score,[12],-0.932
same,composite z-score,[13],-0.454
same,composite z-score,[14],-0.581
same,composite z-score,[15],-0.705
same,composite z-score,[16],-0.186
same,composite z-score,[17],0.235
same,composite z-score,[18],0.0516
same,composite z-score,[19],0.925
same,composite z-score,[20],-0.458
C[N+](C)(C)CCCC[C@@H]1NC(=O)[C@H]2C[C@@H](C(=O)NCc3ccc(F)cc3)[C@@H](c3cccc(OCCO)c3)N2C1=O,composite z-score,[1],0.459
same,composite z-score,[2],0.0243
same,composite z-score,[3],0.479
same,z-score,[4],-0.178 (inactive)
same,composite z-score,[5],0.988
same,composite z-score,[6],0.519
same,composite z-score,[7],0.139
same,composite z-score,[8],0.954
same,composite z-score,[9],0.885
same,composite z-score,[10],-0.7
same,composite z-score,[11],0.276
same,z-score,[12],0.328
same,composite z-score,[13],0.503
same,composite z-score,[14],0.884
same,composite z-score,[15],0.869
same,composite z-score,[16],-0.0522
same,composite z-score,[17],-0.0904
same,composite z-score,[18],0.0519
same,composite z-score,[19],1.42
same,composite z-score,[20],1.15
COc1ccc([Si](C)(C)[C@@H]2[C@@H](CC(=O)N(CCO)Cc3ccccc3)O[C@]3(C(=O)N(Cc4cccc(N5CCC5=O)c4)c4ccccc43)[C@H]2C)cc1,composite z-score,[1],1.41
same,composite z-score,[2],-0.163
same,composite z-score,[3],-0.229
same,z-score,[4],-0.732 (inactive)
same,composite z-score,[5],1.07
same,composite z-score,[6],0.583
same,composite z-score,[7],0.475
same,composite z-score,[8],0.875
same,composite z-score,[9],0.313
same,composite z-score,[10],0.552
same,composite z-score,[11],0.411
same,z-score,[12],-3.81
same,composite z-score,[13],0.571
same,composite z-score,[14],-0.0736
same,composite z-score,[15],-0.322
same,composite z-score,[16],-0.0718
same,composite z-score,[17],-0.0709
same,composite z-score,[18],-0.411
same,composite z-score,[19],1.28
same,composite z-score,[20],0.508
